Test results from paper PMC7862700, “An all-to-all approach to the identification of sequence-specific readers for epigenetic DNA modifications on cytosine”.

Columns and labels:
Assay in all cases: DAPPL (digital affinity profiling via proximity ligation, sequencing); 10 mM Tris-HCl pH 7.5, 50 mM NaCl, 1 mM DTT, 4% glycerol, room temperature, 30 min; GST-TFs on glutathione beads, 16-mer random dsDNA library, 0.1% formaldehyde crosslink after washing; high values mean tight binding
FLI1 = target: T1, FLI1 (Homo sapiens, UniProt Q01543 1-452); details: protein: recombinant; tags: N-terminal GST; dsDNA, one strand shown
T1 sequence: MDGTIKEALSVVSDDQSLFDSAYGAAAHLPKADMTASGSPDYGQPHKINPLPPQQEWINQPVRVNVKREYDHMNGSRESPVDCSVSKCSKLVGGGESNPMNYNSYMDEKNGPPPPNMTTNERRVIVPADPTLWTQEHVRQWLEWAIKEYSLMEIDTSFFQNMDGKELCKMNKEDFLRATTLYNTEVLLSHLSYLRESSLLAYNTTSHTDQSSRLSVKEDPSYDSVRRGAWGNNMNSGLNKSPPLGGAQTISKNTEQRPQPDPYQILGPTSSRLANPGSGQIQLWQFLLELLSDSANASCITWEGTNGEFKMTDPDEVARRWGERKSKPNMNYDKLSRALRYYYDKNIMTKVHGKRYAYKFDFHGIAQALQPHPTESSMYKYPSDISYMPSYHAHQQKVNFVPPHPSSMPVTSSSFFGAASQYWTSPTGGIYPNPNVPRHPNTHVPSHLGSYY
In short: (§1)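 Sequencing on an Illumina NextSeq500 followed washing, crosslinking with 0.1% formaldehyde, proximity ligation (BsaI/T4 ligase, 1 h, 37 °C) and PCR amplification of pools that had been incubated for 30 min at room temperature with 200 nmole of a random double-stranded 16-mer DNA library in Tris/NaCl/DTT/glycerol buffer. Each pool held DNA-barcoded human transcription factors, expressed in yeast as GST fusions and captured on glutathione beads, plus a tag-only sample. Binding signal is a hexamer's read frequency for a factor divided by its frequency in the tag-only sample.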

ELK1 = target: T2, ELK1 (Homo sapiens, UniProt P19419 1-428); details: protein: recombinant; tags: N-terminal GST; dsDNA, one strand shown
T2 sequence: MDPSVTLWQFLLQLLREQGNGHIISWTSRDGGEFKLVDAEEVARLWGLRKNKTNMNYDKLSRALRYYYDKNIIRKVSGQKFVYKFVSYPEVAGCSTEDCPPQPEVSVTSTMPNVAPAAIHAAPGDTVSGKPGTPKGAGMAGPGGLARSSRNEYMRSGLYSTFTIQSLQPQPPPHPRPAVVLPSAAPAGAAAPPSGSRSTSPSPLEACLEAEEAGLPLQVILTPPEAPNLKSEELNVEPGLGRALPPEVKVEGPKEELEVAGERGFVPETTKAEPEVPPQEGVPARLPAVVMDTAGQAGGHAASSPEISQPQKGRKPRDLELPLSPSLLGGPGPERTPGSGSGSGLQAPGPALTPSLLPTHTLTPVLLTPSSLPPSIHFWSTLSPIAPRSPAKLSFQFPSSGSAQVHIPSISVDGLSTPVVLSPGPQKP
In short: as §1

GABPA = target: T3, GABPA (Homo sapiens, UniProt Q06546 1-454); details: protein: recombinant; tags: N-terminal GST; dsDNA, one strand shown
T3 sequence: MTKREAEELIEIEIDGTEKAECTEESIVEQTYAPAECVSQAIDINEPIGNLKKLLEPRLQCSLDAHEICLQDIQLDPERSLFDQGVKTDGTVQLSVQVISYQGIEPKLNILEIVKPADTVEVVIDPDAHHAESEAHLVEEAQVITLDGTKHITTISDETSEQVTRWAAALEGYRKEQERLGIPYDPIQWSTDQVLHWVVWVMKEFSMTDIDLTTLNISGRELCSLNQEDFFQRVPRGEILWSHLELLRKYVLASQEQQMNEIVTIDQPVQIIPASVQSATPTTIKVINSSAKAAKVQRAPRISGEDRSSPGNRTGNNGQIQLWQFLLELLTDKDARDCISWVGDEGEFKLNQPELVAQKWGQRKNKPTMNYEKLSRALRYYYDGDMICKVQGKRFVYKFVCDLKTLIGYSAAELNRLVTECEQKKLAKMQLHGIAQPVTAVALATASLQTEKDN
In short: as §1

ERG = target: T4, ERG (Homo sapiens, UniProt P11308 1-479); details: protein: recombinant; tags: N-terminal GST; dsDNA, one strand shown
T4 sequence: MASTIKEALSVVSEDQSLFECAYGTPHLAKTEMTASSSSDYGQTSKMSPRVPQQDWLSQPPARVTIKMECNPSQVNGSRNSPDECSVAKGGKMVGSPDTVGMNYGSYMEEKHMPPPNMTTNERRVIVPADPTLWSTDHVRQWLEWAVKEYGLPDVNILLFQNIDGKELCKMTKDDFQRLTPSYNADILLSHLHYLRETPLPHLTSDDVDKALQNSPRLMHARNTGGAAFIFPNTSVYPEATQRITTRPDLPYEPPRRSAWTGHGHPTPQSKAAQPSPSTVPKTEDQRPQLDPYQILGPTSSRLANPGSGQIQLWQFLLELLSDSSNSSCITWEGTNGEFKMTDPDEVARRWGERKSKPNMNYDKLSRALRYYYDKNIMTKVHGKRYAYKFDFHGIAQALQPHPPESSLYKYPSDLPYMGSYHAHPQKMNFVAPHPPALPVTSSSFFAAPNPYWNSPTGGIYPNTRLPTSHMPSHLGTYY
In short: as §1

ELF1 = ELF1 (Homo sapiens, UniProt P32519 1-619); details: protein: recombinant; tags: N-terminal GST; dsDNA, one strand shown
Chain of ELF1 (P32519 whole entry): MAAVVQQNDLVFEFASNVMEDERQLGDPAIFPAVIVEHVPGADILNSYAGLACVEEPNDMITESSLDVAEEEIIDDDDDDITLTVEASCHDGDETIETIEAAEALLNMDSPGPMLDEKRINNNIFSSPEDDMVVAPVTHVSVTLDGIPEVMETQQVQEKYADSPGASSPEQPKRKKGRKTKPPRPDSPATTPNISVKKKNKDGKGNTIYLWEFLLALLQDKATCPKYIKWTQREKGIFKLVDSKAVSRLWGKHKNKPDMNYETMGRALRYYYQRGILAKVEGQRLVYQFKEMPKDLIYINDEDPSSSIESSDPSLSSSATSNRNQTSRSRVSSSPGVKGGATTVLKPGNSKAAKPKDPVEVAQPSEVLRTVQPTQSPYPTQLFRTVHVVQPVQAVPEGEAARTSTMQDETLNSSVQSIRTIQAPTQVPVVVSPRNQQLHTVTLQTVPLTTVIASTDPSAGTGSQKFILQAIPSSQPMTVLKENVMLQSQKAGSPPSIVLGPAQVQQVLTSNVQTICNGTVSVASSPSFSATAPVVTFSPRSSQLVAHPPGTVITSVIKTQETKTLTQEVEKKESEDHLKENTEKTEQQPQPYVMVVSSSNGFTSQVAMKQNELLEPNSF
In short: as §1

EHF = target: T5, EHF (Homo sapiens, UniProt Q9NZC4 1-300); details: protein: recombinant; tags: N-terminal GST; dsDNA, one strand shown
T5 sequence: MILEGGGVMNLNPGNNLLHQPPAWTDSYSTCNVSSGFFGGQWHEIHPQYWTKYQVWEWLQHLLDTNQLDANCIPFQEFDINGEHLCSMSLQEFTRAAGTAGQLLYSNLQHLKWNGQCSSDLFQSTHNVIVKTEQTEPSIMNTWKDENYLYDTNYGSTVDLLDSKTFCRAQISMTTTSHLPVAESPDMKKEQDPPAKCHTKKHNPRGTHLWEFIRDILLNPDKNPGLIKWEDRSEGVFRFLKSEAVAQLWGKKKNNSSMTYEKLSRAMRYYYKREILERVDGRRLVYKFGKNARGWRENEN
In short: as §1

SPI1 = SPI1 (Homo sapiens, UniProt P17947 1-270); details: protein: recombinant; tags: N-terminal GST; dsDNA, one strand shown
In short: as §1

SPIB = SPIB (Homo sapiens, UniProt Q01892 1-262); details: protein: recombinant; tags: N-terminal GST; dsDNA, one strand shown
Chain of SPIB (Q01892 whole entry): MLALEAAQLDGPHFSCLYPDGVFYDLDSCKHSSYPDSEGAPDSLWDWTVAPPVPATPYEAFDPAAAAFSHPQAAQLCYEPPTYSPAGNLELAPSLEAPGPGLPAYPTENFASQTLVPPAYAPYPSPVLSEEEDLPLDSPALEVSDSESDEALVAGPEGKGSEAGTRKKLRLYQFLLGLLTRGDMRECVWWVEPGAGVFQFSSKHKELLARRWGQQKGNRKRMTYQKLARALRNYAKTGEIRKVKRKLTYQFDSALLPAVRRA
In short: as §1

ELK3 = target: T6, ELK3 (Homo sapiens, UniProt P41970 1-407); details: protein: recombinant; tags: N-terminal GST; dsDNA, one strand shown
T6 sequence: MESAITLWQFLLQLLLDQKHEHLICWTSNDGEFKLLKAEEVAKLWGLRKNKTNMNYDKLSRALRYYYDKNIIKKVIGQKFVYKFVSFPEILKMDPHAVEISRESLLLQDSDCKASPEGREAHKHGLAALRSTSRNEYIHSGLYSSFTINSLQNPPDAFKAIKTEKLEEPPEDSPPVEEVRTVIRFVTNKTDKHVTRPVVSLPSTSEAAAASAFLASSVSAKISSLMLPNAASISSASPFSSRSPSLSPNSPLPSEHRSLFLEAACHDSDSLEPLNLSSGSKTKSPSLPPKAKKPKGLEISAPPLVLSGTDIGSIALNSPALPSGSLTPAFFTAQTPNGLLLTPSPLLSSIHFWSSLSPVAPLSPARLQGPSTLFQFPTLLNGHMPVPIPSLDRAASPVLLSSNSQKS
In short: as §1

FEV = target: T7, FEV (Homo sapiens, UniProt Q99581 1-238); details: protein: recombinant; tags: N-terminal GST; dsDNA, one strand shown
T7 sequence: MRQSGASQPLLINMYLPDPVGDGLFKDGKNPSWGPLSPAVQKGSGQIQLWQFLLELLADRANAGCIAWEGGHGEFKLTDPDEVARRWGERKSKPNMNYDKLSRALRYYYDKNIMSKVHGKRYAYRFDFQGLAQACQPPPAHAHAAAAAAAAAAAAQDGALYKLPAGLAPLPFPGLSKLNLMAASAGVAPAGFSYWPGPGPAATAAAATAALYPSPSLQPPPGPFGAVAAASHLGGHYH
In short: as §1

ETV5 = ETV5 (Homo sapiens, UniProt P41161 1-510); details: protein: recombinant; tags: N-terminal GST; dsDNA, one strand shown
Chain of ETV5 (P41161 whole entry): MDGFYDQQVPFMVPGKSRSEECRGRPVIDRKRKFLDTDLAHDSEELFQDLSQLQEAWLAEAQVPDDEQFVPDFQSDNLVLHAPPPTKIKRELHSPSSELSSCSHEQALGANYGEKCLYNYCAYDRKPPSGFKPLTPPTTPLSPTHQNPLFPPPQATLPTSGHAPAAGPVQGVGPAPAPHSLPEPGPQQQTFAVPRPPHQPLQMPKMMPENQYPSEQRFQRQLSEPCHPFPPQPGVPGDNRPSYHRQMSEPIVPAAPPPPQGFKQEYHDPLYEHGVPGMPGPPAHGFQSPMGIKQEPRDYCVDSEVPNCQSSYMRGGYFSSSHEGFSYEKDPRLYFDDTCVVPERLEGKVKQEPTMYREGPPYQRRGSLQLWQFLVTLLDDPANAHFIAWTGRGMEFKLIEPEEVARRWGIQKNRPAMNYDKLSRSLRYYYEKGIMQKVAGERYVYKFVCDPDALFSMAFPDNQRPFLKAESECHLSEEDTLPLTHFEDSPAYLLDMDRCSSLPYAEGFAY
In short: as §1

HSF1 = HSF1 (Homo sapiens, UniProt Q00613 1-529); details: protein: recombinant; tags: N-terminal GST; chain copies: 3; dsDNA, one strand shown
Chain of HSF1 (Q00613 whole entry): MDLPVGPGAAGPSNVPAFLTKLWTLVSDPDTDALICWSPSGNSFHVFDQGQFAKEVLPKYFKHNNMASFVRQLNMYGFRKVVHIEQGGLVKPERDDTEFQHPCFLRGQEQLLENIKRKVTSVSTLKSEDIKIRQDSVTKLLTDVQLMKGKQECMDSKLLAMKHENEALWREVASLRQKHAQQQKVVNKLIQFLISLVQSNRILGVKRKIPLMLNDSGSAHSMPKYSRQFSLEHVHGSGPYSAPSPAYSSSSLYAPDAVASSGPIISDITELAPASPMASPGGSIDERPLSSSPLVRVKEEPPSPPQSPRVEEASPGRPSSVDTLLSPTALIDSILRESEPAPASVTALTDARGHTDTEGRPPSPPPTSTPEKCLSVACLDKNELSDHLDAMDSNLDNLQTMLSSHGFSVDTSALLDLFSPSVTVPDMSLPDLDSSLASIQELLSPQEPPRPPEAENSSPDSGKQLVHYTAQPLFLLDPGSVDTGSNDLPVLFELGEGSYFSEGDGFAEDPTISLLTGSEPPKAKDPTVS
In short: as §1

SPIC = target: T8, SPIC (Homo sapiens, UniProt Q8N5J4 1-248); details: protein: recombinant; tags: N-terminal GST; dsDNA, one strand shown
T8 sequence: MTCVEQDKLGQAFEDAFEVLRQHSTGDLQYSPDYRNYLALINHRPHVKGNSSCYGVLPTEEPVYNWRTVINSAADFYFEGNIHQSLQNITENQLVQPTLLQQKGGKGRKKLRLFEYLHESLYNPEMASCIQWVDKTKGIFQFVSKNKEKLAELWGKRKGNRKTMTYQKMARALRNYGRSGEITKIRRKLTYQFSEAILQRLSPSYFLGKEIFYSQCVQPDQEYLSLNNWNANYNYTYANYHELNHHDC
In short: as §1

ELF4 = ELF4 (Homo sapiens, UniProt Q99607 1-663); details: protein: recombinant; tags: N-terminal GST; dsDNA, one strand shown
Chain of ELF4 (Q99607 whole entry): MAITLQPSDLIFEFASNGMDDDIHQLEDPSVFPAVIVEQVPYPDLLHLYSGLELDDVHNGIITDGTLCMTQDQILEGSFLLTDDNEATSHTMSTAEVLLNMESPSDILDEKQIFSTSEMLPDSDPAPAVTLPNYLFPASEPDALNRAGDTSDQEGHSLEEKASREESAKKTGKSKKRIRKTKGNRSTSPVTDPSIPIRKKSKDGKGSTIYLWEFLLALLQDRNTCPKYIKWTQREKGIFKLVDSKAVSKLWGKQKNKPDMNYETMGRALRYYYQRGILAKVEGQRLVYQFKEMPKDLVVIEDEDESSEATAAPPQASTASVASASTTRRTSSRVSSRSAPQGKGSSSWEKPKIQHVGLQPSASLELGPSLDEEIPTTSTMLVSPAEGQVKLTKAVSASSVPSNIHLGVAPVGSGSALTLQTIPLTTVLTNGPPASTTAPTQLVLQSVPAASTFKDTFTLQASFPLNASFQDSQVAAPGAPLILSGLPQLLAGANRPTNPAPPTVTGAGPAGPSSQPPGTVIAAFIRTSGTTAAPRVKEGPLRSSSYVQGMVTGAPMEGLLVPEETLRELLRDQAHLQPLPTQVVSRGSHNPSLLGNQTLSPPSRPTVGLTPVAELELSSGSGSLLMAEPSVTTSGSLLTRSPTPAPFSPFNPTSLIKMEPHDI
In short: as §1

ELK4 = target: T9, ELK4 (Homo sapiens, UniProt P28324-2 1-405); details: protein: recombinant; tags: N-terminal GST; dsDNA, one strand shown
T9 sequence: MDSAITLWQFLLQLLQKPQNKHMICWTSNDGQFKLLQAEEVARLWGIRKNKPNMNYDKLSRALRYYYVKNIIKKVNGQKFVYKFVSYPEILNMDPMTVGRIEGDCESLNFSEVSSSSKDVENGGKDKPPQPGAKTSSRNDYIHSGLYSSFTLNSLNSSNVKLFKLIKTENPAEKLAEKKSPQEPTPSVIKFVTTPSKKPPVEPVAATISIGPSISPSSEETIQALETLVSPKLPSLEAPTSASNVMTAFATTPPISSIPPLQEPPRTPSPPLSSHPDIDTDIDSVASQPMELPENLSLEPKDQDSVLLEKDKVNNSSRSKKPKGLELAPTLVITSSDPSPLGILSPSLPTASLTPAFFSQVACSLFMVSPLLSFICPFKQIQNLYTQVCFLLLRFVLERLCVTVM
In short: as §1

ETV2 = target: T10, ETV2 (Homo sapiens, UniProt O00321 1-342); details: protein: recombinant; tags: N-terminal GST; dsDNA, one strand shown
T10 sequence: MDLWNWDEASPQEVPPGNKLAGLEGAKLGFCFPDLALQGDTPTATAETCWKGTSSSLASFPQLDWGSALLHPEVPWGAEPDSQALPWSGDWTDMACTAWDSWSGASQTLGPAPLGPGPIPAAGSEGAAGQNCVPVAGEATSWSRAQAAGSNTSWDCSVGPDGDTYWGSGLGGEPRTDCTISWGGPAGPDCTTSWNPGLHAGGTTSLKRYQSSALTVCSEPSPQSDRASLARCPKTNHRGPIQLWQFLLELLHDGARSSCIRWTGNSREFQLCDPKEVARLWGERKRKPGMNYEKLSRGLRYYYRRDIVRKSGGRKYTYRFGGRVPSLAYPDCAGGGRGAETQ
In short: as §1

ELF3 = target: T11, ELF3 (Homo sapiens, UniProt P78545 1-371); details: protein: recombinant; tags: N-terminal GST; dsDNA, one strand shown
T11 sequence: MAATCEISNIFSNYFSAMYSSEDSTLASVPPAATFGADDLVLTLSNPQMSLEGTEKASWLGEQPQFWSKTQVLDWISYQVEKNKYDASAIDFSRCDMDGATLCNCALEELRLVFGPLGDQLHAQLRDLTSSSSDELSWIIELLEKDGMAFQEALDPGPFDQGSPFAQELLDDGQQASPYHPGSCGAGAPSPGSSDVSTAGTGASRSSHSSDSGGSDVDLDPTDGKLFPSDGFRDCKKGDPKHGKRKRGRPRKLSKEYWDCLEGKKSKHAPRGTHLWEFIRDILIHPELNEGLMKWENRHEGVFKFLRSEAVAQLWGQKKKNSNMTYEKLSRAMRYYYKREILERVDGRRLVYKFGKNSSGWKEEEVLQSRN
In short: as §1

CRX = CRX (Homo sapiens, UniProt O43186 1-299); details: protein: recombinant; tags: N-terminal GST; dsDNA, one strand shown
Chain of CRX (O43186 whole entry): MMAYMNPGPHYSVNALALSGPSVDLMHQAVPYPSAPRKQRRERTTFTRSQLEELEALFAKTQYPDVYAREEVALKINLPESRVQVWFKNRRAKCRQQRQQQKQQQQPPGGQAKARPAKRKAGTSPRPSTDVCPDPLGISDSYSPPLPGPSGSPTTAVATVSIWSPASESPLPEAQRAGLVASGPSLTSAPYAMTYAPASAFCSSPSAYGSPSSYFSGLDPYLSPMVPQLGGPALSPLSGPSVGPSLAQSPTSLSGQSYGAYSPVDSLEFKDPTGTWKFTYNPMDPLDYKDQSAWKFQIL
In short: as §1

ETV1 = ETV1 (Homo sapiens, UniProt P50549 1-477); details: protein: recombinant; tags: N-terminal GST; dsDNA, one strand shown
Chain of ETV1 (P50549 whole entry): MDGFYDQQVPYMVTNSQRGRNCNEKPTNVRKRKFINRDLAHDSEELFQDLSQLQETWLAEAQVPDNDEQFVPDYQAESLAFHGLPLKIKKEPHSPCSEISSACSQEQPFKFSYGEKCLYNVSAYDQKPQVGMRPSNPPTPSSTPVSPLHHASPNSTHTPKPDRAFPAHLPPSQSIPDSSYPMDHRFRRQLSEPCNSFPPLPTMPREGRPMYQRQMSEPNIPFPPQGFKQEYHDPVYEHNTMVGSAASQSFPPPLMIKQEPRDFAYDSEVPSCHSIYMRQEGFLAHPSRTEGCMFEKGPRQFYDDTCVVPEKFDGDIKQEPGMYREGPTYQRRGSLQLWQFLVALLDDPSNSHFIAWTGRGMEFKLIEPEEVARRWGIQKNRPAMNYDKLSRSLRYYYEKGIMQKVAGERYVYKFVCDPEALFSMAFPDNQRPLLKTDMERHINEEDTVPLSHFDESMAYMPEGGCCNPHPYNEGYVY
In short: as §1

Question: What does the source list for TTCGGT?
Answer: binding signal (FLI1): 1.06 fold enrichment (6-mer frequency, TF over GST control); binding signal (ELK1): 1.09 fold enrichment (6-mer frequency, TF over GST control); binding signal (GABPA): 1.13 fold enrichment (6-mer frequency, TF over GST control); binding signal (ERG): 1.1 fold enrichment (6-mer frequency, TF over GST control); binding signal (ELF1): 1.14 fold enrichment (6-mer frequency, TF over GST control); binding signal (EHF): 1.23 fold enrichment (6-mer frequency, TF over GST control); binding signal (SPI1): 1.2 fold enrichment (6-mer frequency, TF over GST control); binding signal (SPIB): 1.16 fold enrichment (6-mer frequency, TF over GST control); binding signal (ELK3): 1.22 fold enrichment (6-mer frequency, TF over GST control); binding signal (FEV): 1.16 fold enrichment (6-mer frequency, TF over GST control); binding signal (ETV5): 1.23 fold enrichment (6-mer frequency, TF over GST control); binding signal (HSF1): 1.22 fold enrichment (6-mer frequency, TF over GST control); binding signal (SPIC): 1.34 fold enrichment (6-mer frequency, TF over GST control); binding signal (ELF4): 1.17 fold enrichment (6-mer frequency, TF over GST control); binding signal (ELK4): 1.21 fold enrichment (6-mer frequency, TF over GST control); binding signal (ETV2): 1.13 fold enrichment (6-mer frequency, TF over GST control); binding signal (ELF3): 1.04 fold enrichment (6-mer frequency, TF over GST control); binding signal (CRX): 1 fold enrichment (6-mer frequency, TF over GST control); binding signal (ETV1): 1.23 fold enrichment (6-mer frequency, TF over GST control)
